Assay [1] has as its target Thyrotropin receptor (Homo sapiens) (UniProt P16473). Description: qHTS Assay for Antagonists of the Thyroid Stimulating Hormone Receptor (AID 488980). Also: series mostly up to about 58 µM; 0% is about no effect. An outline of the steps:
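Cells expressing human TSHR (HEK293) are dispensed in HBSS/HEPES containing 70 uM RO 20-1724, compound is added, then TSH at EC80 (4 nM final). Antibody in lysis buffer follows, 30 minutes at room temperature before HTRF detection.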

For assay [2], the target named is D(1A) dopamine receptor (Homo sapiens) (UniProt P21728). The assay is described as follows: HTS Assay for Allosteric Agonists of the Human D1 Dopamine Receptor: Primary Screen for Agonists (AID 488981). Also: potency is read from the fitted curve at half-maximal effect. As to activation: 0% is about no effect. An outline of the steps:
(§1)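 Tetracycline-induced HEK293 Trex D1 cells with forced coupling to calcium, loaded with no-wash calcium dye; kinetic fluorescence read 180 s after compound addition for agonism, then a further 180 s after an EC20 dopamine challenge for potentiation.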

Assay [3] shares this target. Description: HTS Assay for Allosteric Agonists of the Human D1 Dopamine Receptor: Primary Screen for Potentiators (AID 488982). Also: 0% is about no effect. An outline of the steps:
as §1

Assay [4] has the same target. Description: HTS Assay for Allosteric Agonists of the Human D1 Dopamine Receptor: Primary Screen for Antagonists (AID 488983).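 Also: calcium flux response to an EC80 dopamine challenge measured with no-wash dye; nearly all actives have a fitted effect of over 65% in size.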 Also: potency is read from the fitted curve at half-maximal effect. In short, it runs like this:
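Tetracycline-induced HEK293 T-REx cells expressing force-coupled D1 were plated overnight at 30 C, dye-loaded for calcium, and read kinetically. Compounds were pinned in, then an EC80 dopamine challenge followed after 180 s to reveal antagonism.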

A short description of assay [5]: Validation screen for small molecules that induce genotoxicity in human embryonic kidney (HEK293T) cells expressing luciferase-tagged ELG1 (AID 493106). Also: potency is read from the fitted curve at half-maximal effect. An outline of the steps: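 HEK293T cells expressing luciferase-tagged ELG1 were exposed to compound or DMSO vehicle for 16 hr at 37 °C, 5% CO2. Genotoxic stress raises ELG1 levels, so increased luciferase signal after ONE-Glo addition and 30 min at room temperature marks hits.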

Assay [6] addresses ATPase family AAA domain-containing protein 5 (Homo sapiens) (UniProt Q96QE3). The assay is described as follows: Validation screen for small molecules that inhibit ELG1-dependent DNA repair in human embryonic kidney (HEK293T) cells expressing luciferase-tagged ELG1 (AID 493107). Also: nearly all actives have a fitted effect of over 70% in size. Also: potency is read from the fitted curve at half-maximal effect. In short, it runs like this:
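HEK293T cells expressing luciferase-tagged ELG1 were co-treated with 5-fluorouridine and compound or DMSO for 16 hr at 37 °C, 5% CO2. Luciferase activity was then read with ONE-Glo after 30 min at room temperature; suppressed signal indicates blocked ELG1 function.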

Assay [7] has as its target Thyrotropin-releasing hormone receptor (Homo sapiens) (UniProt P34981). Description: qHTS for Small Molecule Agonists and Allosteric Enhancers of Human TRH Receptor: Validation Screen for Agonists (AID 493127;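 active = calcium activation more than 3 SD above the typical response in the agonist read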;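 also: intracellular calcium rise by fluo-8 fluorescence before TRH EC20 addition; 0% is about no effect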). The conditions noted are these: TRH receptor agonist cell assay; at 2 µM; stronger effect = higher value. An outline of the steps:
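TRHR-expressing cells were plated overnight in serum-containing medium, then loaded with fluo-8 calcium dye at room temperature for 30 min–1.5 h. After a 10 s baseline, compound was pin-transferred and calcium fluorescence (ex 480/em 530) read kinetically for agonist response.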

Assay [8] is described as follows: Nrf2 qHTS screen for inhibitors: Validation (AID 493153; active = well fitted inhibition curve with a large enough effect in the main read-out, with a control signal flat, not every such curve was filed as active). The conditions noted are these: Potency: luciferase luminescence; viability change: measured here: cytotoxicity max response. An outline of the steps: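 A549 cells carrying an ARE-driven firefly luciferase reporter, in 5% FBS OPTI-MEM, were treated with compounds in concentration-response for 18-24 h at 37°C. Viability was read by CellTiter-Fluor fluorescence, then Nrf2 activity by luciferase luminescence.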

Assay [9] has as its target ATP-dependent 6-phosphofructokinase (Trypanosoma brucei brucei) (UniProt O15648). Description: qHTS Assay to Find Inhibitors of T. brucei phosphofructokinase: hit validation (AID 492961).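 Also: luminescence reports ADP formed as PFK phosphorylates fructose-6-phosphate with ATP; series mostly up to about 51 µM; % is scaled to controls: 0 for no effect and ±100 for the full control effect.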 An outline of the steps: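 Compounds titrated; %activity normalized to 0x and 1x enzyme controls, curve-fitted. Readout: ADP-Glo luminescence after 45 min room-temperature reaction of 1.25 nM PFK, 0.1 mM ATP, 0.5 mM F6P, pH 8.0.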

Results filed as inconclusive are left out. Calls of active or inactive are those of the source. Unless noted, calls follow the shape of the dose curve; as a rule, active = well fitted curve in the direction sought with a large enough effect; inconclusive = small, poorly fitted or top-dose-only effect, or another doubt; inactive = no such curve, though single readings can be large; an effect the other way counts as inactive or inconclusive.

Thyrotropin-releasing hormone receptor (Homo sapiens), sequence (P34981 whole entry, looked up): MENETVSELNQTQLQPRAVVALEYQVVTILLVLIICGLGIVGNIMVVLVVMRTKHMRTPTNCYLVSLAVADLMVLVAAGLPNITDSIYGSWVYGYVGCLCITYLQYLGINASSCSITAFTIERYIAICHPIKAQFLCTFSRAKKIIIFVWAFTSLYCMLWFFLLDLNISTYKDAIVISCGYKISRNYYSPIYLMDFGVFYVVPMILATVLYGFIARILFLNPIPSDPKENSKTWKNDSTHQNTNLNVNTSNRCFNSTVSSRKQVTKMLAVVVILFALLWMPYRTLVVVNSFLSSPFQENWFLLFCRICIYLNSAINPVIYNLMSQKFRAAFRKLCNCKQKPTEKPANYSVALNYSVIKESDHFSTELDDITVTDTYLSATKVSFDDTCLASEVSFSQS
D(1A) dopamine receptor (Homo sapiens), sequence (P21728 whole entry, looked up): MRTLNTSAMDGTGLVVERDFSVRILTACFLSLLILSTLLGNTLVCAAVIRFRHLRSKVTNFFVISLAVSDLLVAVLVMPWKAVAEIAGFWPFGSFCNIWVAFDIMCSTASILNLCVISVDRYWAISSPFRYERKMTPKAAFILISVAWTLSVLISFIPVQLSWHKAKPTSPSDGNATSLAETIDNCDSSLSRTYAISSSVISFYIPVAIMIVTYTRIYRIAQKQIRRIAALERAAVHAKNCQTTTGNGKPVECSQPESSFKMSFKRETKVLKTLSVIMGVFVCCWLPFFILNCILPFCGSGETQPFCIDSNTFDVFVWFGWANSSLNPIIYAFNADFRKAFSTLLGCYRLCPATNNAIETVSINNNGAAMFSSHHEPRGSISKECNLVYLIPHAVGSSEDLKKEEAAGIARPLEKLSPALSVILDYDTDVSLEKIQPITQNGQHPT
Thyrotropin receptor (Homo sapiens), sequence (P16473 whole entry, looked up): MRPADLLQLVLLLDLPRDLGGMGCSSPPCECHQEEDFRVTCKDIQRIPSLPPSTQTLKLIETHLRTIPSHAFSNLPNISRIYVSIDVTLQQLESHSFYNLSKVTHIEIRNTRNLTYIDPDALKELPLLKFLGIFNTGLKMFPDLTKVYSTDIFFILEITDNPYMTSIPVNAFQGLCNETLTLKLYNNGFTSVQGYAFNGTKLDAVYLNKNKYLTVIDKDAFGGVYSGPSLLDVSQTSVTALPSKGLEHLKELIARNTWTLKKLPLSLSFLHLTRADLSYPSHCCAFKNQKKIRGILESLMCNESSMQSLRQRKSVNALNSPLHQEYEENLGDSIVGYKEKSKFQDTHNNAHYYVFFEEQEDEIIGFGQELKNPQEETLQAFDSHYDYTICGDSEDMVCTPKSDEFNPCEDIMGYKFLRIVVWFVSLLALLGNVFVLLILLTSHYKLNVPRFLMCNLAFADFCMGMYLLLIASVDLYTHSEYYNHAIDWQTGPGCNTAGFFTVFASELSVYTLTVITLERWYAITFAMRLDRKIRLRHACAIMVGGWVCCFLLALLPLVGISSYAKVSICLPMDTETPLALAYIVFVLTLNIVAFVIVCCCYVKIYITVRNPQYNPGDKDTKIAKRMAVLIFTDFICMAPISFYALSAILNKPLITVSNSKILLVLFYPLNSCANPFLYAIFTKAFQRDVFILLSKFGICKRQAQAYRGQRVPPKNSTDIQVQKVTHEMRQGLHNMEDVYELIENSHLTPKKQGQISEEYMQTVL
ATPase family AAA domain-containing protein 5 (Homo sapiens), sequence (Q96QE3 whole entry, looked up, the tested form may be a part): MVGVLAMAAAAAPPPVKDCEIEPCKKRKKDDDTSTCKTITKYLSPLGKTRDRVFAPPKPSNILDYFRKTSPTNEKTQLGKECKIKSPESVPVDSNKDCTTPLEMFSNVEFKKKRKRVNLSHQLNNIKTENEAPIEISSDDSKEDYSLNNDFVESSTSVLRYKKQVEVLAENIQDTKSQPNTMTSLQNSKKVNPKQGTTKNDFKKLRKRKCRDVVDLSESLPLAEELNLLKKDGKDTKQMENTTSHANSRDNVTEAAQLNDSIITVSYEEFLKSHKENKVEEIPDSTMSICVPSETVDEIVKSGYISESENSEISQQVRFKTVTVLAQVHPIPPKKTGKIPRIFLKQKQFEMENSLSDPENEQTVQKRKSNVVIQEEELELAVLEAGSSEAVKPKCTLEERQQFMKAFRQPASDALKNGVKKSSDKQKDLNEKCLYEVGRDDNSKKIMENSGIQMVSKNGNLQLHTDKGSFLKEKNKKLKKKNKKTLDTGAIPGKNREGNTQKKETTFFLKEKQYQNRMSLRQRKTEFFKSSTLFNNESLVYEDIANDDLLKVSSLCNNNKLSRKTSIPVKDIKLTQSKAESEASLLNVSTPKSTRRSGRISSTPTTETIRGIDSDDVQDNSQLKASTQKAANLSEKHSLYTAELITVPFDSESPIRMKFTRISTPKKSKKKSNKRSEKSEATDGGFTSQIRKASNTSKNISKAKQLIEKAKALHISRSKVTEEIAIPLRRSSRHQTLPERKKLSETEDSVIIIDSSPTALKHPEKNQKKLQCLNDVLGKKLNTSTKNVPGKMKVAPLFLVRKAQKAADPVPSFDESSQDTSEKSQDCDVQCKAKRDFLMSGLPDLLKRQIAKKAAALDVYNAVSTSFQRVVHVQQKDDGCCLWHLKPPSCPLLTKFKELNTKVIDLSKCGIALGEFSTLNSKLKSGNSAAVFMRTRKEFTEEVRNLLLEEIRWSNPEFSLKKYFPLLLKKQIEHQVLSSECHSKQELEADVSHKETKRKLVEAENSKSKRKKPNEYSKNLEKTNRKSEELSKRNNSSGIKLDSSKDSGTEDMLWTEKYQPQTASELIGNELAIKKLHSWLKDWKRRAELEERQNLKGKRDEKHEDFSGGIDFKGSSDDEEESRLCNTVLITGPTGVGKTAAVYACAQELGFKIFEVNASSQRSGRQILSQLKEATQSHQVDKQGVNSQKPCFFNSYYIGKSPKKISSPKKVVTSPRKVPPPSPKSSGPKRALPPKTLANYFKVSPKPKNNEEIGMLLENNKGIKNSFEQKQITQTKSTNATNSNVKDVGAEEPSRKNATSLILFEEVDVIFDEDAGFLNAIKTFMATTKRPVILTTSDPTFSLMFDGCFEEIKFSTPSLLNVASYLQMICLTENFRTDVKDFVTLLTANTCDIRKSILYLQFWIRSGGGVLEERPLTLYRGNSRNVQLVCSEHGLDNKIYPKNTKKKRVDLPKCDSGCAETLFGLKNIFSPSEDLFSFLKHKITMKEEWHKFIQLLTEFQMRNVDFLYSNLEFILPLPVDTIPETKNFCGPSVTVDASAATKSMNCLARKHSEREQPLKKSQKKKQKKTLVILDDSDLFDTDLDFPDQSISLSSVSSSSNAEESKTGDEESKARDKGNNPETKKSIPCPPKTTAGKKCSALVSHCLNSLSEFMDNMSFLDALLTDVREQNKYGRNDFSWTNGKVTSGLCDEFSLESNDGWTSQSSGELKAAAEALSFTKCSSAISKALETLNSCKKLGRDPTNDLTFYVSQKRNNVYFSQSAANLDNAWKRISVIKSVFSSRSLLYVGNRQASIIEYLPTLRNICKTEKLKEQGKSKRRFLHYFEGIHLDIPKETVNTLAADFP
ATP-dependent 6-phosphofructokinase (Trypanosoma brucei brucei), sequence (O15648 whole entry, looked up): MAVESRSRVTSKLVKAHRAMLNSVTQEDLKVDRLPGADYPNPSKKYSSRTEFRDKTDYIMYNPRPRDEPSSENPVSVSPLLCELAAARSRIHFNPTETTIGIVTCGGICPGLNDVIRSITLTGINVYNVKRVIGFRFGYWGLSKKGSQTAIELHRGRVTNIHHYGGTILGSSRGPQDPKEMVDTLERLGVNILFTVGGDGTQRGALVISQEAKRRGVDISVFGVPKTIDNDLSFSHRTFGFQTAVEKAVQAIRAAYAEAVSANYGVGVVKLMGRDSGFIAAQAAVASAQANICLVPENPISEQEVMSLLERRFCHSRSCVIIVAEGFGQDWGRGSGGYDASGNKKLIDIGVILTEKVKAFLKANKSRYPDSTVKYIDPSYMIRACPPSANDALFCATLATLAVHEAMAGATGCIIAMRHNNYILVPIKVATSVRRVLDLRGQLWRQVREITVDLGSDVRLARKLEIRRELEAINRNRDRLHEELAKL

In the case of `NC(=O)C(=O)O`, the call in [1] was inactive. Further, the Potency entry in [2], in assay [3], in assay [4], in assay [5], in assay [6] and in assay [8] was “inactive” each time. Besides, the activation in [7] was 1% (inactive). In assay [8], the viability change was 4.28%.

Turning to `CC1CN(S(=O)(=O)c2cccc3cnccc23)CCN1` (stereo not given), in [1], the call was inactive. For the same molecule, the Potency entry in assay [2], in assay [3], in assay [4], in [5] and in assay [8] was “inactive” throughout. The Potency in assay [6] was 20.6 µM (active). Moreover, in assay [7], the activation was 1.06% (inactive). For the same molecule, the viability change in assay [8] was 1.98%.

Consider `CN1[C@@H](CC(=O)c2ccccc2)CCC[C@H]1C[C@H](O)c1ccccc1`, for which the molecule was called inactive in assay [1] and in [9]. The Potency entry in assay [2], in assay [3], in assay [4], in assay [5] and in assay [8] was “inactive” throughout. For the same molecule, the activation in assay [7] was 0.5% (inactive). Also, the viability change in assay [8] was -11%.

Take `CCCCCCCCCCCCCCCC(=O)NCC(COP(=O)([O-])OCC[N+](C)(C)C)OCC` (stereo not given): the result in assay [1] was inactive. Also, the Potency was 12.6 µM (active) in [2], 10 µM (active) in assay [4] and 18.3 µM (active) in assay [5]. For the same molecule, the Potency result in assay [3] and in [8] was “inactive” each time. Further, the activation in assay [7] was 0.812% (inactive). In addition, in [8], the viability change was found to be 10.8%.

As for `CN(C)c1nc(N)c(C(=O)N=C(N)N)nc1Cl`, in assay [1], the outcome was inactive. The Potency entry in assay [2], in [3], in assay [4], in [5] and in assay [8] was “inactive” each time. Also, the activation in [7] is 0.625% (inactive). The viability change in assay [8] was determined as 1.27%.

Regarding `N=C(N)SCCc1ccc(CCSC(=N)N)cc1`, in [1], the molecule was called inactive. Moreover, the Potency entry in [2], in assay [3], in assay [4], in assay [5], in [6] and in assay [8] was “inactive” throughout. The activation in [7] was 1.12% (inactive). Besides, the viability change in assay [8] is -6.92%.

Consider `COc1cc2nc(N3CCN(C(=O)OCc4ccccc4)C(C(=O)NC(C)(C)C)C3)nc(N)c2cc1OC` (stereo not given), for which the molecule was classed as inactive in assay [1]. Further, the Potency entry in assay [2], in assay [3], in assay [4], in assay [5] and in assay [8] was “inactive” each time. Also, the activation in [7] is -3.06% (inactive). Further, the viability change in [8] is -20.4%.

With `CN(C)c1ccc(/C=C2\C(=O)Nc3ccccc32)cc1`, the molecule was classed as inactive in assay [1]. Also, the Potency entry in assay [2], in assay [3] and in assay [4] was “inactive” each time. For the same molecule, in assay [5], the Potency is 1.83 µM (active). For the same molecule, the activation in assay [7] is -8.75% (inactive).

Take `Fc1ccc(C(OCCCc2cnc[nH]2)c2ccc(F)cc2)cc1`: the call in [1] was inactive. Moreover, the Potency result in [2], in [3], in assay [4], in assay [5], in assay [6] and in assay [8] was “inactive” in each case. In addition, the activation in assay [7] was -5.06% (inactive). Also, the viability change in [8] is 0.0521%.

Take `CC[C@@H](C)[C@H]1O[C@]2(CC[C@@H]1C)C[C@@H]1C[C@@H](C/C=C(\C)[C@@H](O[C@H]3C[C@H](OC)[C@@H](O[C@H]4C[C@H](OC)[C@@H](O)[C@H](C)O4)[C@H](C)O3)[C@@H](C)/C=C/C=C3\CO[C@@H]4[C@H](O)C(C)=C[C@@H](C(=O)O1)[C@]34O)O2`: the call in assay [1] was inactive.

On to `NCCCCCCCCCCN`, for which the molecule was called inactive in assay [1]. Further, the Potency entry in assay [2], in assay [3], in assay [4], in [5], in assay [6] and in [8] was “inactive” in each case. For the same molecule, in assay [7], the activation is 0.938% (inactive). Further, in [8], the viability change was -2.16%.

As to `N#C/C(=C\c1ccc(O)c(O)c1)C(=O)NCc1ccccc1`, the result in assay [1] was inactive. In addition, the Potency result in assay [2], in [3], in assay [4], in [5], in assay [6] and in assay [8] was “inactive” in each case. Further, the activation in [7] was 1.31% (inactive). Moreover, in [8], the viability change is -19.8%.

In the case of `O=C(c1cc(O)c(O)c([N+](=O)[O-])c1)c1ccccc1F`, the call in assay [1] was inactive. Besides, the Potency entry in assay [2], in [3], in assay [4] and in assay [5] was “inactive” throughout. Moreover, the activation in assay [7] was -0.125% (inactive).

As for `COc1cc(C(O)CO)ccc1OS(=O)(=O)O` (stereo not given), the molecule was called inactive in assay [1]. In addition, the Potency entry in assay [2], in [3], in assay [4], in [5] and in assay [8] was “inactive” throughout. In [7], the activation is -2.69% (inactive). Also, the viability change in [8] is -9.03%.

`O=C(O)CC1CCCc2ccccc2C1O` (stereo not given): in assay [1], the molecule was classed as inactive. Besides, the Potency entry in [2], in assay [3], in [4], in [5], in assay [6] and in assay [8] was “inactive” in each case. Further, in assay [7], the activation was 0.625% (inactive). For the same molecule, in assay [8], the viability change worked out at 2.15%.

Take `Cc1ccccc1CNc1ncnc2c1ncn2C1OC(CO)C(O)C1O` (stereo not given): the call in assay [1] and in [9] was inactive. For the same molecule, the Potency entry in [2], in [3] and in assay [4] was “inactive” each time. In addition, the Potency in assay [6] is 13 µM (active). Also, the activation in assay [7] is 1.31% (inactive).

`O=C(Nc1ccccc1)c1cc([N+](=O)[O-])ccc1Cl`: the molecule was called inactive in assay [1]. Besides, the Potency result in [2], in assay [3], in assay [4] and in assay [8] was “inactive” in each case. Moreover, the activation in assay [7] was 0.375% (inactive). In addition, in assay [8], the viability change is -4.87%.

Turning to `C#CCN1C(C)=C(C(=O)OC)C(c2cccc([N+](=O)[O-])c2)C(C(=O)OCC)=C1C` (stereo not given), in assay [1], the molecule was called inactive. Further, the Potency result in assay [2], in assay [4], in assay [5] and in assay [8] was “inactive” in each case. For the same molecule, the activation in assay [7] is -10.2% (inactive). Besides, in assay [8], the viability change is -0.517%.

As to `Cc1cc(NC(=O)Nc2ccc3c(ccn3C)c2)sn1`, in [1], the result was inactive. In addition, the Potency result in assay [2], in assay [3] and in assay [8] was “inactive” each time. In assay [7], the activation is 0.625% (inactive). The viability change in [8] amounted to 3.91%.

As for `c1ccc(-c2ccccn2)nc1`, in [1], the result was inactive. Further, the Potency result in assay [2], in assay [3], in assay [4], in [6] and in [8] was “inactive” in each case. Moreover, the activation in [7] is 0% (inactive). Also, the viability change in assay [8] is -0.658%.

Take `N#C/C(=C\c1ccc(O)c(O)c1)C(=O)NCCCc1ccccc1`: in [1], the call was inactive. Also, the Potency entry in [2], in [3] and in assay [8] was “inactive” in each case. In assay [7], the activation is 0.625% (inactive). In assay [8], the viability change was -10.3%.

Turning to `O=C(O)CCCC[C@@H]1CCSS1`, in assay [1], the molecule was classed as inactive. For the same molecule, the Potency entry in [2], in [3], in assay [4], in assay [6] and in assay [8] was “inactive” in each case. In addition, the activation in assay [7] was 0.438% (inactive). Also, in [8], the viability change is 5.5%.

For the molecule `CCCCCC(O)c1cccc(OCc2ccc3ccccc3n2)c1` (stereo not given), the molecule was called inactive in assay [1]. Moreover, the Potency result in assay [2], in assay [3], in assay [4] and in [6] was “inactive” each time. Also, in assay [7], the activation was -5.62% (inactive).

Take `O=Nc1ccc2oc(=O)ccc2c1`: the molecule was called inactive in [1]. For the same molecule, the Potency result in assay [2], in assay [4], in [5], in assay [6] and in [8] was “inactive” in each case. Also, in [7], the activation was -0.5% (inactive). Further, in assay [8], the viability change stood at 1.8%.

Values taken from PubChem BioAssay (NCATS).
